Data taken from PubChem BioAssay.

Test: probe aShh binding to arrayed compounds – biochemical, biotinylated probe, 635/667 nm fluorescence, primary screen (AID 1114);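 note: probe is biotin-labelled aShh protein from a stem cell growth factor screen; measures binding of labelled protein to compounds printed on the slide; score merges feature fluorescence at 667 nm with signal-to-noise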
Details: small-molecule microarray, higher = more signal

Structure (SMILES) | composite z-score
O=C1[C@H]2C=C(Br)[C@H](C[C@@H]2c2ccccc2)[C@@]12CO2 | -0.414
COc1ccc(C#Cc2ccc3c(c2)[C@]2(C(=O)N3)[C@H](c3ccccc3OCCO)N3[C@H](c4ccccc4)[C@H](c4ccccc4)OC(=O)[C@H]3[C@@H]2C(=O)O)cc1 | 0.0037
O=C1O[C@H](c2ccccc2)[C@H](c2ccccc2)N2[C@H]1[C@@H](C(=O)N1CCN(c3ncccn3)CC1)[C@]1(C(=O)Nc3ccc(C#CC4=CCCCC4)cc31)[C@H]2c1ccc(O)cc1 | -0.221
C=CC[C@@]1(C(N)=O)N=C(c2ccc(OCCCO)cc2)O[C@@H]1c1ccccc1CN=[N+]=[N-] | 0.166
COC(=O)[C@@]1(Cc2ccccc2)[C@H]2c3cc(C(=O)N4CCCC4)n(Cc4nc5ccccc5[nH]4)c3C[C@H]2CN1C(=O)c1ccccc1 | -0.2
O=C1O[C@H](c2ccccc2)[C@H](c2ccccc2)N2[C@H]1[C@@H](C(=O)O)[C@]1(C(=O)Nc3ccc(C#CC4=CCCCC4)cc31)[C@H]2c1ccccc1OCCO | -0.602
COCCOC(=O)N1C(=O)[C@@]2(c3cc(C#Cc4ccc(OC)cc4)ccc31)[C@H](c1ccccc1OCCO)N1[C@H](c3ccccc3)[C@H](c3ccccc3)OC(=O)[C@H]1[C@@H]2C(=O)N1CCN(c2ncccn2)CC1 | 0.13
C=C/C=C/[C@H]1C(=C)CN([C@@H](Cc2ccccc2)C(=O)OC)[C@@H]1[C@H](O)Cc1ccccc1 | -0.138
C=CCOC(=O)[C@H]1[C@@H]2C(=O)O[C@@H](c3ccccc3)[C@@H](c3ccccc3)N2[C@@H](c2ccc(OCCOC(=O)[C@@H]3C[C@@H]4C(=O)N[C@@H](CCCC[N+](C)(C)C)C(=O)N4[C@@H]3c3ccc(O)cc3)cc2)[C@]12C(=O)Nc1ccccc12 | 0.123
